In PubChem BioAssay (NCI) one finds growth data, which are given here for 39 molecules.

SMILES strings stand for the structures. The panel holds about 83,000 compounds, 20% with a hit somewhere; the sample as a whole holds those more often.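 Method: cells in 96-well plates; compound added at one concentration; 48 h incubation; percent growth measured; values under 10 scored active.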 Active and inactive are the calls of the source.

The subject of one test is HOP-62 NSCLC. Description: NCI-60 one-dose screen, 48 h (100 = growth as untreated, 0 = no growth, -100 = all killed). Particulars: 1 µM. The procedure:
Growth inhibition of the HOP-62 human Non-Small Cell Lung tumor cell line is measured as a screen for anti-cancer activity. Cells are grown in 96 well plates and exposed to the test compound for 48 hours. Compounds are tested at a single concentration, which is 10^-5 M for most compounds. The reported endpoint is percent growth (GI% or GIPRCNT), where numbers from 0 - 100% represent growth inhibition, and numbers from -100% - 0 represent cell death. For example, a value of 40 represents 60% growth inhibition. A value of 0 means no net growth occurred over the course of the experiment. A value of -40 indicates 40% of cells at the beginning of the experiment died by the end of the experiment. A value of -100 means all cells are dead at the end of the experiment.
NCI-60 Human Tumor Cell Lines Screen was performed using the standard one-dose NCI protocol, which is described in more detail at https://dtp.cancer.gov/discovery_development/nci-60/default.htm.
Compounds with GIPRCNT values below 10 were considered active. Activity score was based on GIPRCNT using the following formula: […]
Score is 0 for GIPRCNT values of 100 or above, 50 for GIPRCNT values of 0, and 100 for GIPRCNT values of -100.
Consider `CC/C(=C(/c1ccc(O)cc1)c1ccc(OCCN(C)C(=O)CCOCCNC(=O)Cc2ccc3c(c2)CN([C@@H]2CCC(=O)NC2=O)C3=O)cc1)c1ccccc1`, for which the growth is 82.5% (inactive).

Staying with this test, now noted: 10 µM.
As to `CC/C(=C(/c1ccc(O)cc1)c1ccc(OCCN(C)C(=O)CCOCCNC(=O)Cc2ccc3c(c2)CN([C@@H]2CCC(=O)NC2=O)C3=O)cc1)c1ccccc1`, the growth was 52.3% (inactive).

Still in this test, the particulars now being: 10 µM unless noted.
`O=C1CCC(N2C(=O)c3cccc(NCCCCCC(=O)N4CCN(c5ccc6nc7c(nc6c5C(F)(F)F)C(=O)c5ncccc5C7=O)CC4)c3C2=O)C(=O)N1` (stereo not given): the growth is -74.2% (active).
As to `COc1cc2cc(C(=O)N3C[C@@H](CCl)c4c3cc(OC(=O)N(C)CCSSCCN3CCOCC3)c3ccccc43)[nH]c2c(OC)c1OC`, the growth was -49.4% (active).
For the molecule `COC(=O)c1cccc(Oc2ccc(NC(=O)Nc3cc(C(F)(F)F)ccc3F)cc2)c1`, the growth is -8.81% (active).
The same measure, in the same setting: the same measure for `COc1ccc(OC)c(Cn2cc(C#N)c(N)c2C(=O)c2ccc(Br)cc2)c1`: 40.2% (inactive); for `O=C(c1ccc(Cl)cc1)C1[C@H](c2ccccc2Cl)[C@@H](c2ccccc2)NC12C(=O)Nc1ccccc12` (stereo not given in full): -40.9% (active); for `O=C(N/N=C/c1ccc(Cl)cc1)c1ccc(OCc2nc3ccc(Cl)cc3[nH]2)cc1`: -41.6% (active).
Still for that read-out and setting: the same measure for `Nc1nnc(-c2cncc(Br)c2)c(-c2c[nH]c3ccc(Br)cc23)n1`: 72.7% (inactive); for `Oc1cncc(-c2ccc3ncnc(N4CCc5cc(F)c(Cl)cc54)c3c2)c1`: 49.5% (inactive).
As for `Cc1ccc(Cl)cc1NC(=O)N/C(N)=N/c1nc2ccccc2s1`, the growth was -11.7% (active).
Consider `CC1=C(C(=O)OCc2ccccc2)C(c2cccc3ccccc23)n2c(nc3ccccc32)N1` (stereo not given), for which the growth is 38.3% (inactive).
On the same count and under the same terms, under `CCOc1ccc2[nH]c(=O)c(C(c3nnnn3CC3CCCO3)N3CCN(Cc4ccccc4)CC3)cc2c1` (stereo not given) stands 102% (inactive); under `O=CNc1ccc(-n2cnc3cc(-c4ccc(O)cc4)ccc32)cc1`, 85.6% (inactive).
The same measure, in the same setting: under `O=C(N=Nc1c(O)[nH]c2ccc(Cl)cc12)c1ccc2nc(-c3ccc(Cl)cc3)[nH]c2c1` stands -37.9% (active).
Regarding `Cc1ccc2c(c1)nc(-c1ccccc1)n2CC(=O)N=Nc1c(O)[nH]c2ccc(Cl)cc12`, the growth is -79.7% (active).
On the same count and under the same terms, under `Cc1ccc(S(=O)(=O)Nc2ccc(-c3ccc4c(c3)NC(=O)/C4=C\c3ccc[nH]3)cc2)cc1` stands 96.5% (inactive); under `Cc1ccc(/C=C/C(=O)c2ccc(S(=O)(=O)NCCNc3nc(N(C)C)nc(N4CCOCC4)n3)cc2)cc1`, 114% (inactive).
Still for that read-out and setting: under `Cn1cc(-c2cc3nc(-c4c[nH]c5ccccc45)cc(N)n3n2)c2ccccc21` stands -68.2% (active).
Turning to `COc1cc(/C=C/C(=O)c2cnn(-c3cc(=O)[nH]c4ccc(C)cc34)c2C)cc(OC)c1OC`, the growth was 2.27% (active).
Still for that read-out and setting: under `CN1C(=O)C(O)(CC(=O)c2cc3ccccc3oc2=O)c2ccccc21` (stereo not given) stands 97% (inactive); under `Cc1nn(-c2ccccc2)c2nc(C)n(C(=O)N/N=C/c3cccc([N+](=O)[O-])c3)c(=O)c12`, 98.6% (inactive).
As for `COc1ccc2c(c1)C(Sc1ccc(F)cc1)c1c(nc(N)c(C#N)c1N)O2` (stereo not given), the growth was 111% (inactive).
Same read-out and setting: the same measure for `Cc1ccccc1Nc1nnc(-c2c[nH]c3ccccc23)o1`: 24.8% (inactive); for `N#CC1=C(c2ccco2)Nc2c(c(-c3ccccc3)nn2-c2ccccc2)C12C(=O)Nc1ccc(Br)cc12` (stereo not given): 10.5% (inactive); for `Cn1cc(-c2cc(N)n3nc(-c4c[nH]c5ccc(Cl)cc45)cc3n2)c2cccnc21`: -88.9% (active).
For `COc1cc(CNC(=O)C[C@H](C)CCC=C(C)C)ccc1OCc1cn(-c2cccc(C(F)(F)F)c2)nn1`, the growth is 88.8% (inactive).
Same read-out and setting: under `Cc1ccc2c(c1)/C(=C/C(=O)c1cc3ccccc3oc1=O)C(=O)N2` stands 89.4% (inactive).
Same read-out and setting: under `Cc1cc(C(NC(=O)C2CC3(CC(Nc4cccc5c4C(=O)N(C4CCC(=O)NC4=O)C5=O)C3)C2)c2ccc3c(c2)OC(F)(F)O3)c(O)c2ncccc12` (stereo not given) stands -10.9% (active).
On the same count and under the same terms, under `Fc1ccc(F)c(CNc2nc(SCCN3CCOCC3)nc3c2cnn3CC(Cl)c2ccc(Br)cc2)c1` (stereo not given) stands 47.8% (inactive).
Turning to `COc1ccc(-c2cc(-c3ccccc3)c(C#N)c(=O)[nH]2)cc1S(N)(=O)=O`, the growth is 97.6% (inactive).
Still for that read-out and setting: under `COc1ccc(NC(=O)CSc2nnc(-c3ccc(-c4nc5ccccc5[nH]4)cc3)o2)cc1` stands -15.8% (active).
On the same count and under the same terms, the same measure for `Cn1cc(-c2cc(N)n3nc(-c4c[nH]c5ccccc45)cc3n2)c2cc(Br)ccc21`: -76.9% (active); for `Cc1nc(N)ncc1-c1ccc2ncnc(N3CCc4cc(F)c(Cl)cc43)c2c1`: 72.8% (inactive).
On the same count and under the same terms, the same measure for `COc1ccc2[nH]c(O)c(N=NC(=O)c3ccc4nc(-c5ccc(Cl)cc5)[nH]c4c3)c2c1`: 48.9% (inactive); for `Cc1ccc2nc(SCc3ccccc3F)n(-c3ccccc3)c(=O)c2c1`: 95% (inactive).
In the case of `CN1C(=O)/C(=C/c2ccco2)S/C1=N/c1nccs1`, the growth is 108% (inactive).
The same measure, in the same setting: under `OC1CCC(Cn2c(C(F)(F)F)cc3c(Cl)ncnc32)CC1` (stereo not given) stands 13.3% (inactive).
On the same count and under the same terms, under `CN1CCN(CCS(=O)(=O)Nc2cc(-c3ccc4ncnc(Nc5ccc(F)c(Cl)c5)c4c3)cnc2Cl)CC1` stands 39.9% (inactive); under `N/C(=N\c1nc2ccc([N+](=O)[O-])cc2s1)NC(=O)Nc1ccccc1Cl`, 51.3% (inactive).
